Results on eight molecules are retold here after PubChem BioAssay (NCI).

About 83,000 compounds went through this panel and 20% of them were active in at least one assay; those are over-represented in the sample as a whole.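 Method: cells in 96-well plates; compound added at one concentration; 48 h incubation; percent growth measured; values under 10 scored active.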 A number with no mark means an inactive call. Calls of active or inactive are those of the source.

Test systems include NCI-H23 lung; NCI-H226 lung; HOP-62 NSCLC; HOP-92 NSCLC; NCI-H522 lung; A549/ATCC NSCLC; 786-0 renal; COLO 205 colon; DU-145 prostate; K-562 leukemia; MALME-3M melanoma; MDA-MB-231 breast; RXF 393 renal; SF-268 CNS; SF-295 CNS; SF-539 CNS; UACC-257 melanoma; M14 melanoma; NCI-H460 lung.
What all share (assay): NCI-60 one-dose screen, 48 h (100 = growth as untreated, 0 = no growth, -100 = all killed)
Conditions in all cases: 10 µM unless noted

For `C=C1C(=O)O[C@H]2[C@H]1CC/C(CNC(=O)/C=C/c1ccc(Br)cc1)=C\CC[C@@]1(C)O[C@@H]21`, the growth in the assay on NCI-H23 lung was -9.66% (active); in the assay with NCI-H226 lung, 12.3%; with HOP-62 NSCLC, 41.2%; in the assay with HOP-92 NSCLC, -26.2% (active); with NCI-H522 lung it was -71.2% (active); in the assay on A549/ATCC NSCLC, 14.2%. The growth in the assay with 786-0 renal was -63.4% (active); in the assay with COLO 205 colon it was -64.9% (active); in the assay with DU-145 prostate it was -98.7% (active); in the assay with K-562 leukemia it was 0.48% (active); with MALME-3M melanoma, -78% (active); in the assay with MDA-MB-231 breast, -80.6% (active). In addition, the growth was -89.2% (active) in the assay on RXF 393 renal; -29.4% (active) with SF-268 CNS; 49.6% with SF-295 CNS; -91.7% (active) in the assay on SF-539 CNS; -40.5% (active) with UACC-257 melanoma; -72.4% (active) in the assay on M14 melanoma.
For `COc1ccc2c(c1)c(CC(=O)NCCOCCOCC(=O)Nc1ccc(OC)c(C(N)=O)c1O)c(C)n2C(=O)c1ccc(Cl)cc1`, the growth was 90.1% with NCI-H23 lung; 91.5% in the assay on NCI-H226 lung; 88.8% in the assay on HOP-62 NSCLC; 101% in the assay with NCI-H460 lung; 91.3% in the assay on HOP-92 NSCLC; 81.3% in the assay on NCI-H522 lung. Also, the growth in the assay with A549/ATCC NSCLC is 85.7%; in the assay on 786-0 renal, 73.8%; in the assay on COLO 205 colon it was 109%; in the assay with DU-145 prostate, 107%; in the assay with K-562 leukemia it was 91.5%; with MALME-3M melanoma it was 118%. Also, the growth in the assay on MDA-MB-231 breast was 92%; in the assay with RXF 393 renal, 92.9%; in the assay with SF-268 CNS, 88.9%; in the assay on SF-295 CNS, 93.8%; in the assay on SF-539 CNS it was 99.9%; in the assay with UACC-257 melanoma, 113%. The growth in the assay on M14 melanoma is 98.3%.
As to `COc1ccc(/C=C2\COc3ccc(-c4ccccc4)cc3C2=O)cc1O`, the growth is 50.5% with NCI-H23 lung; 96.2% in the assay on NCI-H226 lung; -41.9% (active) in the assay on HOP-62 NSCLC; 16.7% in the assay on NCI-H460 lung; -1.71% (active) in the assay with HOP-92 NSCLC; 17.8% with NCI-H522 lung. Moreover, the growth in the assay on A549/ATCC NSCLC was 62%; in the assay with 786-0 renal it was -21.8% (active); in the assay on COLO 205 colon, 63.9%; in the assay with DU-145 prostate it was -2.34% (active); with K-562 leukemia it was 2.96% (active); in the assay with MALME-3M melanoma, 74.7%. The growth is 41.6% with MDA-MB-231 breast; 13.3% in the assay with SF-268 CNS; 24.2% with SF-295 CNS; -0.576% (active) in the assay with SF-539 CNS; 48.3% in the assay on UACC-257 melanoma; 22.9% in the assay on M14 melanoma.
As to `Cn1c(COC(=O)N2CCCCC2)nc2c(N3CCOCC3)nc(-c3ccccc3)nc21`, the growth in the assay on NCI-H23 lung was -75.9% (active); in the assay on NCI-H226 lung, -60.8% (active); in the assay on HOP-62 NSCLC, -31.3% (active); in the assay on NCI-H460 lung, -55.9% (active); in the assay with HOP-92 NSCLC it was -64.7% (active); in the assay with NCI-H522 lung, -53.2% (active). For the same molecule, the growth was -39.7% (active) in the assay with A549/ATCC NSCLC; -75.1% (active) in the assay on 786-0 renal; -60.2% (active) in the assay with COLO 205 colon; -87% (active) with DU-145 prostate; 3.43% (active) in the assay on K-562 leukemia; -85.2% (active) with MALME-3M melanoma. The growth in the assay with MDA-MB-231 breast is -71.6% (active); with SF-268 CNS it was -78.5% (active); in the assay with SF-295 CNS, 21.6%; in the assay with SF-539 CNS, -91.9% (active); in the assay with UACC-257 melanoma, -76.3% (active); with M14 melanoma, -59.8% (active).
As to `COc1c(Cl)cc(Cl)c2ccc(C=C3C(=O)N(C)C(=O)N(C)C3=O)nc12`, the growth in the assay on NCI-H23 lung is 104%; in the assay with NCI-H226 lung, 100%; with HOP-62 NSCLC, 37.3%; with NCI-H460 lung, 96.8%; with HOP-92 NSCLC, 119%; with A549/ATCC NSCLC, 111%. Also, the growth with 786-0 renal is 53.7%; in the assay on COLO 205 colon, 110%; in the assay on DU-145 prostate, 108%; in the assay on K-562 leukemia it was 100%; in the assay on MALME-3M melanoma it was 107%; with MDA-MB-231 breast, 107%. Further, the growth was 97.3% with SF-268 CNS; 80.3% with SF-295 CNS; 98.6% in the assay with SF-539 CNS; 106% with UACC-257 melanoma; -15.7% (active) in the assay with M14 melanoma.
With `O=C(CSc1nc2sc3c(c2c(=O)n1Cc1ccccc1)CCCC3)N1CCN(c2ccccc2)CC1`, the growth in the assay on NCI-H23 lung is 90.9%; in the assay with NCI-H226 lung, 94.6%; with HOP-62 NSCLC, 88.3%; in the assay with NCI-H460 lung it was 103%; in the assay with HOP-92 NSCLC, 103%; in the assay on NCI-H522 lung it was 81.1%. For the same molecule, the growth in the assay on A549/ATCC NSCLC was 73%; with 786-0 renal, 103%; in the assay with COLO 205 colon, 112%; in the assay with DU-145 prostate, 103%; in the assay on K-562 leukemia it was 99.4%; in the assay with MALME-3M melanoma, 109%. Also, the growth is 101% in the assay with MDA-MB-231 breast; 105% with RXF 393 renal; 93.9% with SF-268 CNS; 101% in the assay on SF-295 CNS; 103% with SF-539 CNS; 85.7% with UACC-257 melanoma. Besides, the growth in the assay on M14 melanoma is 97.2%.
Regarding `C=C(C)[C@@H]1CC[C@]2(CO)CC[C@]3(C)[C@H](CC[C@@H]4[C@@]5(C)CCCNC(C)(C)[C@@H]5CC[C@]43C)[C@@H]12`, the growth was 62.6% in the assay on NCI-H23 lung; 84.4% with NCI-H226 lung; 79% in the assay with HOP-62 NSCLC; -54.4% (active) in the assay with NCI-H460 lung; 82% in the assay on HOP-92 NSCLC; 64.2% with NCI-H522 lung. Besides, the growth with A549/ATCC NSCLC was 44.9%; with 786-0 renal, 30.2%; in the assay on COLO 205 colon it was -63.5% (active); in the assay with DU-145 prostate it was 49.5%; in the assay with K-562 leukemia, -26.6% (active); with MALME-3M melanoma, -65.4% (active). In addition, the growth with MDA-MB-231 breast was 46.8%; with RXF 393 renal, 48.4%; in the assay on SF-268 CNS it was 61.2%; in the assay on SF-295 CNS, 40.4%; with SF-539 CNS, 34.3%; in the assay with UACC-257 melanoma, -8.72% (active). Besides, the growth in the assay on M14 melanoma is -49.8% (active).
For `O=C(CN1CCOCC1)Nc1ccc2ncnc(Nc3ccc(Oc4cccc(C(F)(F)F)c4)c(Cl)c3)c2c1`, the growth in the assay on NCI-H23 lung is 68.8%; in the assay with NCI-H226 lung, 75%; with HOP-62 NSCLC it was 73.9%; in the assay with NCI-H460 lung, 64.1%; in the assay with HOP-92 NSCLC it was 53%; in the assay on A549/ATCC NSCLC, 51.2%. Moreover, the growth in the assay with 786-0 renal was 65.3%; in the assay on COLO 205 colon, 76.9%; with DU-145 prostate, 40.8%; in the assay on K-562 leukemia, 35%; with MALME-3M melanoma it was 73.4%; with MDA-MB-231 breast, 60.1%. The growth is 59.6% in the assay with SF-268 CNS; 63.5% in the assay on SF-295 CNS; 78.8% in the assay on SF-539 CNS; 83.3% in the assay with UACC-257 melanoma; 64% with M14 melanoma.
